Most compounds without a hit are left out; they make up all but 10% or so of the library.
HEK293 tox: Cytotoxic Profiling in HEK 293 Cell Line of Diverse Libraries Using Quantitative High-Throughput Screening; HEK 293 viability, ATP luminescence (CellTiter-Glo), 48-72 h; Potency, µM (doses to about 115 µM), without a hit: at the top dose activity change, negative = cytotoxicity, usual class: inhibitors; 6.6% of 94,000 active; further: on the % scale 0 is the no-effect control and ±100 the full control effect; nearly all actives have a fitted effect of over 60% in size
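Cytotoxicity was scored by loss of ATP-coupled luminescence (CellTiter-Glo) in HEK 293 cells. Compound treatment ran 48 or 72 hr at 37 degree Celsius, 5% CO2, 95% humidity.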
hNpr1 antagonist: Natriuretic polypeptide receptor (hNpr1) antagonism - Primary qHTS | Potency, µM (series often up to 46.3 µM), inactives show top-dose activity change, negative = inhibition, usual class: inhibitors | HEK293 hNpr1 GloSensor cGMP, ANP-stimulated luminescence | 1.6% of 76,000 active | Atrial natriuretic peptide receptor 1 (Homo sapiens), P16066 | AID 1347048, 2019; calls by dose curve; further: on the % scale 0 is the no-effect control and ±100 the full control effect; nearly all actives have a fitted effect of over 60% in size
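Compound pre-incubated 30 min at room temperature on GloSensor-loaded HEK293 cells stably carrying hNpr1 and the pGS-40F cGMP biosensor. Stimulation uses hNppA at 0.1 nM final; luminescence is taken at baseline and 20 min post-agonist.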
3T3 cytotox: Cytotoxic Profiling in NIH 3T3 Cell Line of Diverse Libraries Using Quantitative High-Throughput Screening. Potency, µM (highest dose often 96.7 µM), for the others: at the top dose activity change, negative = cytotoxicity, hits mostly inhibitors. AID 1345082, 2018. 4.3% of 94,000 active. NIH 3T3 viability, CellTiter-Glo ATP luminescence, 48-72 h; further: on the % scale 0 is the no-effect control and ±100 the full control effect; nearly all actives have a fitted effect of over 55% in size
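Viability of NIH 3T3 cells after 48 or 72 hr compound treatment at 37 °C was assessed by CellTiter-Glo, with luminescence imaged following a 10 min room-temperature step.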
GPT2 inh: Primary qHTS assay for inhibitors of Glutamate pyruvate transaminase 2 (GPT2) | Alanine aminotransferase 2 (Homo sapiens), Q8TD30 | Recombinant GPT2, coupled pyruvate oxidase/HRP Amplex Red fluorescence | Potency, µM (series often up to 57.7 µM), without a hit: at the highest dose activity change, negative = inhibition, usual class: inhibitors | 0.25% of 100,000 active | AID 1671188, 2021; further: on the % scale 0 is the no-effect control and ±100 the full control effect; nearly all actives have a fitted effect of over 60% in size
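Inhibition is scored from Amplex Red fluorescence generated when pyruvate oxidase and HRP act on pyruvate released by GPT2. Reactions contain 10ng/uL enzyme, 250uM a-KG and 2mM L-alanine and run 30 min at room temperature.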
FLuc inh: Firefly luciferase inhibition profiling of diverse chemical library using quantitative high-throughput screening. Potency, µM (doses to about 115 µM), actives largely listed as inhibitors. AID 1347043, 2019. purified P. pyralis luciferase, luminescence, biochemical. Luciferin 4-monooxygenase (Photinus pyralis), P08659. 2.5% of 76,000 active; further: on the % scale 0 is the no-effect control and ±100 the full control effect; nearly all actives have a fitted effect of over 65% in size
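Luminescence read by CCD imaging after purified firefly luciferase (10nM final) was added to substrate buffer holding 10uM D-luciferin and 10uM ATP, pH 7.5, pre-dosed with compound.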
NPR1 antag cnf: Natriuretic polypeptide receptor (hNpr1) antagonism - Confirmation | shares compounds with hNpr1 antagonist | HEK293 hNpr1 cGMP GloSensor luminescence, ANP-stimulated | Potency, µM (highest dose often 57.6 µM), without a hit: at the top dose activity change, negative = inhibition, hits mostly inhibitors | 76% of 1,400 active; calls by dose curve; further: nearly all actives have a fitted effect of over 70% in size
NPR2 antag: Natriuretic polypeptide receptor (hNpr2) antagonism - Subtype selectivity assay; HEK293 hNpr2 GloSensor cGMP luminescence, CNP-stimulated; 67% of 1,400 active; Potency, µM (top dose mostly 57.6 µM), without a hit: top-dose activity change, negative = inhibition, usual class: inhibitors; shares compounds with hNpr1 antagonist; AID 1347046, 2019; calls by dose curve; further: nearly all actives have a fitted effect of over 70% in size
FLuc inh counter: Natriuretic polypeptide receptor (hNpr1) antagonism - Confirmation firefly luciferase (FLuc) inhibition counterscreen | shares compounds with hNpr1 antagonist | purified FLuc enzyme, luminescence, Km substrate | Potency, µM (top dose mostly 57.6 µM), inactives show top-dose activity change, negative = inhibition, most hits filed as inhibitors | 0.7% of 1,400 active; further: 0% is about no effect
GloSensor cGMP: Natriuretic polypeptide receptor (hNpr1) antagonism - Counterscreen GloSensor control cell line; shares compounds with hNpr1 antagonist; HEK293 GloSensor cGMP, SNP-stimulated, luminescence; Potency, µM (series often up to 57.6 µM), without a hit: at the top dose activity change, negative = inhibition, hits mostly inhibitors; 69% of 1,400 active; AID 1347051, 2019; calls by dose curve; further: on the % scale 0 is the no-effect control and ±100 the full control effect; nearly all actives have a fitted effect of over 70% in size
The depositor's hits bear a star; i = inactive; u = inconclusive; x = not tested or not shown; [ ] = remark or other dose. Unless noted, the call rests on the fitted dose curve; in most records, active means well fitted curve in the direction sought with a large enough effect; inconclusive means small, poorly fitted or top-dose-only effect, or another doubt; inactive means no such curve, though single readings can be large; an effect the other way counts as inactive or inconclusive. Potency means the concentration at half of the fitted maximal effect.

SMILES	HEK293 tox	hNpr1 antagonist	3T3 cytotox	GPT2 inh	FLuc inh	NPR1 antag cnf	NPR2 antag	FLuc inh counter	GloSensor cGMP
COc1ccc(C(=O)N2CCC3(CC2)N=C(c2ccc(Br)cc2)NO3)cc1	u	10µM*	-23%	i	i	12µM*	14µM*	1%	9.7µM*
O=C(NCc1cccs1)c1ccc2oc(-c3ccnc(Cl)c3)nc2c1	u	x	u	-4%[88.5 µM]	x	x	x	x	x
O=C1c2cnc(-c3ccncc3)nc2OCCN1Cc1ccc(F)cc1F	u	18µM*	u	u	i	31µM*	25µM*	-2%[86.2 µM]	22µM*
O=C1CCC2(CCN1Cc1ccccc1)CCN(S(=O)(=O)c1cccs1)CC2	u	u	u	-3%	i	u	-28%	0%	u
CN1CCN(C(=O)c2csc(N3CCN(c4ccc(Cl)cc4)CC3)n2)CC1	u	-11%	u	i	u	x	x	x	x
O=C(CCC1CCCC1)NCCc1noc(-c2ccccc2)n1	79µM*	u	u	-16%	i	u	-25%	1%	-10%
O=C1NC2(CCN(Cc3ccccc3C(F)(F)F)CC2)COc2ccccc21	-3%	0%	i	i	i	x	x	x	x
CCOC(=O)C1=C(C)N=C2SC=C(CC(=O)NCc3ccco3)N2C1c1ccccc1Cl (stereo not given)	u	11µM*	-22%	-2%	i	u	u	3%	-17%
CCNC(=O)Cc1c[nH]c2ncc(-c3ccccc3C)cc12	u	18µM*	u	-1%[88.5 µM]	i	31µM*	31µM*	1%[86.2 µM]	28µM*
O=S1(=O)NC2(CCN(CCc3ccccc3)C2)COc2ncccc21 (stereo not given)	i	x	i	i	x	x	x	x	x
O=C(Nc1ccc(Cl)cc1)c1cc2n(n1)CC(c1ccc(Cl)cc1)OC2 (stereo not given)	u	11µM*	u	1%	i	24µM*	u	-2%	27µM*
Cc1nc(C2CC(O)C2)cc(N2CCN(c3cnn(C)c(=O)c3)CC2)n1 (stereo not given)	i	2%	-1%	2%	i	x	x	x	x
CCN(Cc1ccncc1)C(=O)CC(c1ccccc1)c1ccc2c(c1)OCO2 (stereo not given)	u	u	-23%	u	i	u	14µM*	5%	5%
O=C(Nc1ccc(-c2cccc(F)c2)cc1)C1CCCN(C(=O)c2ccncc2)C1 (stereo not given)	14µM*	7.1µM*	u	i	i	14µM*	15µM*	-15%	11µM*
Cc1ccc(CN2C(=O)[C@@H]3C[C@@H](O)CN3C3(CN(Cc4ccc(F)cc4)C3)C2=O)o1	-9%[172 µM]	-2%[70.6 µM]	-15%[174 µM]	i	i	x	x	x	x
CCOC(=O)c1ccc(NC(=O)Cn2c(N3CCC(C)CC3)nc(C)cc2=O)cc1	u	14µM*	u	-21%	i	22µM*	19µM*	4%	22µM*
Cc1noc([C@@H]2CN(C(=O)c3ccsc3)C[C@H]2C(N)=O)n1	-15%	5%	-13%	-28%	i	x	x	x	x
O=C(Nc1ccc(F)c(F)c1)c1cc2n(n1)CC(c1ccc(Br)cc1)OC2 (stereo not given)	u	u	u	-6%	i	24µM*	u	0%	u
Cc1noc(C)c1-c1cc2cc(C(C)C)oc2c(NCCN2CCOCC2)n1	u	3%[70.6 µM]	u	-13%[88.5 µM]	i	x	x	x	x
COc1cccc([S+](=O)([O-])N2CCC3(C2)OC(=O)Nc2ccccc23)c1 (stereo not given)	u	-26%	u	i	i	x	x	x	x
C=CC1(C)C=C2CC[C@H]3[C@@](C)(C(=O)O)CCC[C@]3(C)C2CC1 (stereo not given in full)	x	x	x	i	x	x	x	x	x
CC1(c2noc(C3CCOCC3)n2)CCN(Cc2ccc(Cl)cc2F)CC1	u	13µM*	-29%	-3%	i	24µM*	24µM*	7%	22µM*
Cc1cc(C)cc(-c2ccc(CN3CCCC(NC(=O)C(C)C)C3)cc2)c1 (stereo not given)	-35%	x	-22%	i	x	x	x	x	x
Fc1cccc(CN2CCC(Oc3ccc(-c4noc(C5CC5)n4)cc3)C2)c1 (stereo not given)	u	20µM*	u	i	i	27µM*	u	0%	u
O=C(N1CCOCC1)N1C2CCC1CN(c1ccc(C(F)(F)F)cc1)C2	u	x	14µM*	-1%	x	22µM*	22µM*	5%	19µM*
SMILES	HEK293 tox	hNpr1 antagonist	3T3 cytotox	GPT2 inh	FLuc inh	NPR1 antag cnf	NPR2 antag	FLuc inh counter	GloSensor cGMP
CC(=O)NCC1CCCN(Cc2ccc(-c3ccccc3C#N)o2)C1 (stereo not given)	-21%	-22%	-26%	i	i	u	u	-1%	8%
CC(C)(Oc1nn(Cc2cccc(Cl)c2)c2ccccc12)C(=O)N1CCN(CCO)CC1	u	u	u	1%	i	u	u	4%	-2%
COc1ccc(CN2Cc3[nH]cnc3C[C@H]2C(=O)NCc2ccc(Cl)cc2)c2ccccc12	u	u	u	u	i	x	x	x	x
O=C(C1CC1)N1CCCC(c2nn(-c3ccc(Cl)cc3)c(=O)[nH]2)C1 (stereo not given)	-8%	10%	-21%	i	i	x	x	x	x
Fc1ccc(CN2CCOC[C@H]2c2ncc(-c3ccc(F)cc3F)[nH]2)cc1	79µM*	u	u	3%[88.5 µM]	i	u	u	-23%[86.2 µM]	u
Cc1cccc(C(=O)N2CCC[C@H]2c2nc(-c3ccccc3Cl)no2)c1	u	-14%	u	0%	u	x	x	x	x
